Assay results published in ChEMBL document CHEMBL3988442, “University of Dundee, Small-Polar-MMV Screening Library” (2021).
In all, about 48,000 compounds went through this assay and about 13,000 (27%) showed an effect of 50% or more. The list shows a part of the results.

What follows are compounds tested on Wolbachia pipientis (assay: Anti-Wolbachia Cell-Based Screen). Details: 5 µM.
Format: functional
Parameters: scale not given: in the data most compounds retested in dose-response had high values

| Structure (SMILES) | Percent Effect [%] |
| --- | --- |
| CCn1ccnc1CNCC(c1ccc(C)s1)N1CCOCC1 (centres undefined) | 53.4 |
| N#Cc1ccccc1N1CCCN(C(=O)CCn2cccn2)CC1 | -8.555 |
| Cc1ccn(-c2ccccc2NCc2cccnc2)n1 | -3.836 |
| Cc1ccc(CN2CCOC(C)(c3cnn(C)c3)C2)cc1 (centres undefined) | -10.42 |
| Cn1nc(CN2CCCC2)c2c1CN(C(=O)Nc1cccc(F)c1)CC2.O=C(O)C(F)(F)F | -17.26 |
| Cc1ccc(C(NC(=O)CCNC(=O)c2ccoc2)C(F)(F)F)cc1 (centres undefined) | 20.44 |
| O=C(Nc1ccccn1)NC1CCN(c2ccccc2OC(F)F)C1 (centres undefined) | -25.38 |
| CC(CNC(=O)N1CCN(c2ncccn2)CC1)Cc1cccs1 (centres undefined) | -35.53 |
| CC(C)Cn1cncc1CNC1CCSCC1 | 2.151 |
| CN(C)c1nc2c(c(N3CCC(O)CC3)n1)CN(CC(C)(C)C)CC2 | 3.405 |
| Cc1ncsc1C(=O)N(Cc1cccnc1)C1CC1 | 11.29 |
| Cc1cc(NC(=O)NC(C)(C)c2nc(C)c(C)s2)no1 | 5.891 |
| Cc1cc(C2CCCN(CCCS(C)(=O)=O)C2)n[nH]1 (centres undefined) | 81.87 |
| COc1ccc(N(C)C(=O)C2CN(C)CCO2)cc1F (centres undefined) | 4.691 |
| CC(C)=CCN1C[C@H]2CC[C@@H]1CN(C(=O)c1ccc(S(N)(=O)=O)cc1)C2 | -17.62 |
| O=C(C1CCCC1)N1CCC(c2n[nH]c3nccnc23)CC1 | 136.1 |
| O=C(CN1C(=O)CCC1=O)N1Cc2cncnc2C1 | 12.03 |
| CCOC(=O)C1(Cc2ccccc2)CCCN(Cc2nccn2CC)C1 (centres undefined) | 6.244 |
| Cc1nc(C)n(CC2CN(CC(=O)NC3CCCC3)CCO2)n1 (centres undefined) | 112.4 |
| CN(CC(F)(F)F)C(=O)CNC(=O)Cc1ccccc1O | -0.134 |
| C[C@@H]1CN(CCCOc2ccc(F)cc2)CC[C@@]1(O)C1CCOCC1 | 97.34 |
| CCN1CC2(CCN(CC3CCCO3)CC2)OC1=O (centres undefined) | -23.86 |

| Structure (SMILES) | Percent Effect [%] |
| --- | --- |
| CCc1cc(CNC(=O)Nc2cc(F)cc(N3CCCC3)c2)on1 | -27.71 |
| CCc1ccccc1OCCN(C)C(=O)CCN1CCCO1 | 2.484 |
| Cc1ccc2c(c1)C(NCc1ncnn1C)CC2 (centres undefined) | -32.91 |
| COC(=O)c1cc(OCC2CCC2)cc(C(=O)N[C@@H]2CNCC[C@H]2O)c1 | 8.764 |
| O=C(NCCO)Nc1cnc2cc(Cl)ccc2c1O | 99.99 |
| CCSCCC(=O)NS(=O)(=O)c1ccc2c(c1)OCCO2 | 5.287 |
| COCCn1cc2c(n1)C(CNCc1cccc(OC)c1)OCC2.O=C(O)C(F)(F)F (centres undefined) | 125 |
| Cc1ccccc1N1CC2(CCN(c3nncs3)C2)CC1=O (centres undefined) | 115.5 |
| Cc1cc(C(=O)N2CCC(c3nccn3Cc3ccccn3)CC2)no1 | -9.373 |
| CS(=O)(=O)CCOCCNc1ccc2ccc(F)cc2n1 | 5.905 |
| Cc1nc(CN[C@H]2CCCN(C(=O)OC(C)(C)C)C2)cs1 | 1.8 |
| Cc1nc(CN(C)C2CCN(CC3CCCC3)C2)no1 (centres undefined) | 93.14 |
| O=C(NCc1cccnc1)N1CCc2ncnc(NC3CC3)c2CC1.O=C(O)C(F)(F)F | 96.91 |
| Nc1ccc(-c2ccc(F)cc2Cl)cn1 | -14.84 |
| N#Cc1ccc(S(=O)(=O)NC(=O)c2ccc3c(c2)COC3)cc1 | -13.21 |
| Cn1cc(C2CCCN2C(=O)Cc2n[nH]c3ccccc23)cn1 (centres undefined) | -7.231 |
| O=C(Cc1cccc(F)c1F)NS(=O)(=O)c1ccc(Cl)cc1F | 16.65 |
| CC(C)(NCC(=O)NCC1CC1)c1ccc2c(c1)OCCO2 | 87.25 |
| CN(Cc1cccnc1N)Cc1cccc2ncccc12 | 108.3 |
| CCS(=O)(=O)c1ncc(CN(C)Cc2ccccc2Cl)n1CCOC | 6.102 |
| CCc1nccn1C1CCCN(C(=O)c2ccc(C(N)=O)cn2)C1 (centres undefined) | 6.395 |
| Cn1cc(C(=O)Nc2cccc(Oc3ccncc3)c2)ccc1=O | -26.42 |

| Structure (SMILES) | Percent Effect [%] |
| --- | --- |
| CC(C)CCN1C[C@H]2C[C@H](C(=O)NCC(C)C)[C@@H](C1)O2.O=C(O)C(F)(F)F | 100.1 |
| COCC1CN(C(=O)COc2ccccc2)Cc2ncn(C)c21.O=C(O)C(F)(F)F (centres undefined) | -7.331 |
| CCOC1COC2(CCN(CC3CCOCC3)CC2)C1.O=C(O)C(F)(F)F (centres undefined) | 102.9 |
| O=C(O)C(F)(F)F.O=C([C@H]1C[C@H]2OCC[C@H]2N(C(=O)c2ccncc2)C1)N1CCCC1 | -2.024 |
| O=C1O[C@@H]2CN(Cc3cc4ccccc4o3)C[C@@H]2N1Cc1ccccn1 | 8.786 |
| Cl.O=C(C1CC1)N1CCc2ccccc2C12CCNCC2 | 85.13 |
| COc1nc(C)ccc1CNC(=O)NC(C)(C)c1ncc(C)s1 | 40.1 |
| Cc1cnn(CC2CN(CC(=O)NCCc3cccs3)CCO2)c1 (centres undefined) | -8.737 |
| O=C(c1ncoc1C1CC1)N1CCN(CCOc2ccccc2)CC1 | 94.73 |
| Cc1ccc(N2Cc3c(CN(C)C)nn(C)c3C2)nn1 | -4.068 |
| CN1CC2(CCN(C(=O)c3ccc4c(=O)n(C)cnc4c3)CC2)CC1=O | -1.826 |
| CC(C)(C)C(=O)NCCC(=O)N1CCC(Nc2cccnn2)CC1 | 101.9 |
| CC(=O)N1CC2(CCN(S(=O)(=O)N(C)C)CC2)C2(CCNC2=O)C1 (centres undefined) | -32.61 |
| CC(NC(=O)NCC1(c2ccc(F)cc2)CCCC1)c1nncn1C (centres undefined) | 121.9 |
| CCC(=O)N1CCC2(CC1)CC(N1CCOCC1)c1cc(C)ccc12.O=C(O)C(F)(F)F (centres undefined) | 0.6162 |
| Cc1ccc(-c2nc(CNC3CCc4ncnn4C3)co2)c(C)c1 (centres undefined) | -0.6319 |
| Cn1nnc2c1CCN(S(C)(=O)=O)C2COCc1ccccc1 (centres undefined) | -3.39 |
| O=C(CCc1ccccc1)N1CCCC(c2n[nH]c3nccnc23)C1 (centres undefined) | 111 |
| CN(C)c1ccc(C(=O)N2CCCC2c2ccc(Cl)cc2)nn1 (centres undefined) | -0.3166 |
| O=c1[nH]c(N2CC(O)C2)nc2c1cnn2-c1ccccc1 | 21.25 |
